# The full list was thinned out, with hits kept by preference.
# Pf Dd2 inh: inhibitors of Plasmodium falciparum Dd2 growth; P. falciparum Dd2 growth, SYBR Green, 72 h; Potency, µM (doses to about 28.9 µM), without a hit: at the top dose activity, negative = inhibition, most hits filed as inhibitors; hit rate 4.3% among 120,000; active = well fitted inhibition curve with a large enough effect;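 also: plate controls were DMSO vehicle for no effect and reference drug for full effect; nearly all actives have a fitted effect of over 65% in size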
#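 Infected erythrocytes (Dd2, 0.3% parasitemia, 2.5% hematocrit final) are added to compound in RPMI-1640/Albumax II medium, grown 72 h at 37C in low oxygen, then lysed with saponin/Triton-X containing SYBR Green and read by fluorescence.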
# An asterisk follows results filed as active; i = inactive; [ ] = remark or other dose. Potency is read from the fitted curve at half-maximal effect.
SMILES,Pf Dd2 inh
CCOc1ccc(C2NC(=O)N(CC3CC3)C3=C2C(=O)OC3)cc1 (stereo not drawn),-19%
O=C(Nc1nc2c(s1)CCC2)C1CC(=O)N(c2n[nH]c3ccccc23)C1 (stereo not drawn),-24%
O=c1c2c(CO)c(-c3ccc(F)cc3)nn2ccn1Cc1cccc(C(F)(F)F)c1,-15%
COCCC(=O)N1CCC2(CC1)CC(Cc1nc(-c3ccncc3)no1)CCO2 (stereo not drawn),-7%
COc1ccc2nc3n(c2c1)[C@@H](CNS(=O)(=O)c1ccccc1)COC3,8.9µM*
COC1CN(C2CCN(C(=O)Cc3ccccc3)CC2)C12CCOCC2 (stereo not drawn),i
COc1cccc(CNC(=O)C2=C(C)C(=O)OC23CCCCCC3)c1,-20%
CC1=C(C(N)=O)C(c2ccccc2F)n2nc(-c3ccc(Cl)cc3)nc2N1 (stereo not drawn),-13%
CCCC1c2nccn2CCCN1C(=O)c1cocn1 (stereo not drawn),7%
CNC(=O)c1cnn2c1CN(C(=O)c1cccnc1)CC2,17%[44.1 µM]
COc1cc(C2Nc3ccccc3-c3cc(C)nn32)ccc1O (stereo not drawn),1%
CCOC(=O)C1=C(C)N(Cc2ccc(C(=O)N3CCCCC3)cc2)C(=O)CC1c1cccc(C)c1 (stereo not drawn),5µM*
O=C(Cn1ncc2c([nH]c3ccccc32)c1=O)NCC1CCN(Cc2ccc(F)cc2)CC1,i
Cc1ccc(CC(=O)NCc2nnc3cc(-c4nc(C(C)C)no4)ccn23)cc1,i
COc1cccc2c1OCCCN(C(=O)CC1COCCN1)C2 (stereo not drawn),1%
O=C(c1cccc(C(F)(F)F)c1)N1CCC(Oc2ncccc2C(=O)N2CCCCC2)C1 (stereo not drawn),i
Fc1ccc(Cc2noc(-c3ccc(NCCCn4ccnc4)nc3)n2)cc1,-13%
CCOc1ccc(C2C(C(=O)Nc3ccccc3)=C(C)Nc3nc(-c4ccccc4Cl)nn32)cc1OC (stereo not drawn),8.9µM*
COc1ccc(C)cc1Nc1c2c(nc3nc(-c4cccs4)nn13)CCCC2,47%[0.594 µM]
COc1ccc(OC)c(CCNC(=O)c2csc3c2CCCCC3)c1,5%
O=C(c1nc(-c2cccnc2)c2ccccn12)N1CCN(c2ncccn2)CC1,-2%
COCCNC(=O)[C@@H]1C[C@@H](O)CN1C1CCN(C(=O)c2ccc3ncccc3c2)CC1,-12%
CCc1ccc(S(=O)(=O)N(C)CC2CCOC2)cc1 (stereo not drawn),76%[5.79 µM]
COC(=O)c1scc(-c2ccc(C)cc2)c1S(=O)(=O)Nc1ccc(N(C)C)cc1,10%
COC[C@@H]1CCCN1Cc1cn(Cc2ccccc2)nc1-c1cc2ccccc2o1,i
SMILES,Pf Dd2 inh
COc1cc2c(cc1Oc1ccccc1)NC(=O)C21CCN(C(=O)c2scnc2C)CC1,i
C=CCNC(=O)N[C@H]1C[C@@H](C(=O)N[C@@H](Cc2ccc(OC)cc2)C(N)=O)N(C(=O)CC(C)(C)C)C1,-2%
CC(C)Oc1ccc(C(=O)NCC(c2ccc(N(C)C)cc2)N2CCCC2)cc1 (stereo not drawn),10µM*
Cc1cc2nc3n(c(=O)c2n1CC(=O)Nc1cccc(Cl)c1)CCC3,i
CC(C)(C)C(=O)N1CC[C@H]2CC(=O)N(C3CCCCC3)CC[C@H]2C1,i
COc1ccccc1C(=O)N(Cc1ccco1)Cc1ccccc1F,-7%
CCC1c2nccn2CCCN1C(=O)COC (stereo not drawn),29%
CCC(=O)N1Cc2ccccc2CC2(CCN(Cc3ccncc3)C2)C1 (stereo not drawn),-24%
CCOC(=O)c1ccc(NC(=O)C2CCCN(c3ncnc4onc(C)c34)C2)cc1 (stereo not drawn),7.9µM*
Cc1ccc(S(=O)(=O)N(CC(O)Cn2c3ccccc3c3ccccc32)c2cccc(C(N)=O)c2)cc1 (stereo not drawn),10µM*
COc1ccccc1NC(=O)CC1CCCN(c2cn[nH]c(=O)c2)C1 (stereo not drawn),24%
c1cc(-c2cc3c(ccn3Cc3ccncc3)c(N3CCOCC3)n2)c2[nH]ncc2c1,-25%[44.1 µM]
CCNc1ncnc2sc3c(c12)CCN(Cc1ccncc1)C3,13µM*
CCn1cc(C(=O)NCc2ccccc2Cl)c(=O)c2cc(S(=O)(=O)N3CCOCC3)ccc21,-12%
Cc1ccc(NC(=O)Cn2c(=O)n(Cc3ccco3)c(=O)c3ccccc32)c(C)c1,-2%
Cc1ccc(OCC(=O)Nc2c(C(=O)c3ccccc3)oc3ccccc23)cc1C,31%
COc1ccc(CNC(=O)N2CC[C@@](O)(C3CCC3)[C@H](C)C2)cc1,-11%
O=C(NCc1ccc(F)cc1)c1cc(C2CC2)nc2onc(C3CCNCC3)c12,10µM*
CCOc1cc(C2c3c(oc4ccccc4c3=O)C(=O)N2c2ccccn2)ccc1O (stereo not drawn),20%
C[S+](=O)([O-])N1Cc2ccccc2CC2(CCCN(Cc3ccccc3)C2)C1 (stereo not drawn),-12%
COc1cc(SC)c(OC)cc1CN1CCC2(CC(=O)NC2=O)C1 (stereo not drawn),-13%
Cc1cccc(-n2ncc(C(=O)NCc3ccco3)c2C2CCN(C(=O)OC(C)(C)C)CC2)c1,11µM*

# Screening data (PubChem)
